Reference: PubChem BioAssay (NCATS)
Records with an inconclusive call do not appear. Entries that show only a call come without a potency. Activity calls are given as the source filed them. Calls come from the whole dose curve.

Test: Cytotoxicity counterscreen for inhibitors of SARS-CoV-2 cell entry (AID 1645845); note: nearly all actives have a fitted effect of over 50% in size
Details: cell viability (SARS-CoV-2 entry assay cells); series mostly up to 57.1 µM
Method in brief: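 After a 15 min room-temperature ATPLite 1step step, luminescence reflected ATP remaining in HEK293-ACE2 cells exposed to compound for 1 h plus 48 h at 37 C, with percent activity set by cell and no-cell controls.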

| SMILES | Potency |
| --- | --- |
| CCC(C)C(NC(=O)C(Cc1ccc(O)cc1)NC(=O)C(NC(=O)C(CCCN=C(N)N)NC(=O)C(N)CC(=O)O)C(C)C)C(=O)NC(Cc1cnc[nH]1)C(=O)N1CCCC1C(=O)NC(Cc1ccccc1)C(=O)O (centres undefined) | inactive |
| O=C(O)CCSC[C@H]1O[C@@H]2O[C@H]3[C@H](O)[C@@H](O)[C@@H](O[C@H]4[C@H](O)[C@@H](O)[C@@H](O[C@H]5[C@H](O)[C@@H](O)[C@@H](O[C@H]6[C@H](O)[C@@H](O)[C@@H](O[C@H]7[C@H](O)[C@@H](O)[C@@H](O[C@H]8[C@H](O)[C@@H](O)[C@@H](O[C@H]9[C@H](O)[C@@H](O)[C@@H](O[C@H]1[C@H](O)[C@H]2O)O[C@@H]9CSCCC(=O)O)O[C@@H]8CSCCC(=O)O)O[C@@H]7CSCCC(=O)O)O[C@@H]6CSCCC(=O)O)O[C@@H]5CSCCC(=O)O)O[C@@H]4CSCCC(=O)O)O[C@@H]3CSCCC(=O)O | inactive |
| NC(=O)c1nc(F)c[nH]c1=O | inactive |
| O=S(=O)(O)CC(S)CS (centres undefined) | inactive |
| COc1ccc2c(O[C@H]3CC4C(=O)N(C)CCCC/C=C\[C@@H]5C[C@@]5(C(=O)NS(=O)(=O)C5CC5)NC(=O)[C@@H]4C3)cc(-c3nc(C(C)C)cs3)nc2c1C (some centres undefined) | inactive |
| NC(Cc1cc(I)c(Oc2cc(I)c(O)c(I)c2)c(I)c1)C(=O)O (centres undefined) | inactive |
| CCN1CCCC1CNC(=O)c1cc(S(=O)(=O)CC)ccc1OC (centres undefined) | inactive |
| CN(CC(O)CO)C(=O)c1c(I)c(NC(=O)C(CO)CO)c(I)c(C(=O)N(C)CC(O)CO)c1I (centres undefined) | inactive |
| CC1(C)S[C@@H]2[C@H](NC(=O)C(C(=O)O)c3ccsc3)C(=O)N2[C@H]1C(=O)O (some centres undefined) | inactive |
